One experiment concerns Staphylococcus aureus. The note with it: Concentration 32 ug.mL-1;; ASSAY_TEST Inhibition of Bacterial Growth; detection method Absorption (OD600); MEDIA CAMHB; plate type 384well; NBS; CORNING #3640; time 18 hr.
The test system of the next experiment is Escherichia coli. The note with it: Concentration 32 ug.mL-1;; ASSAY_TEST Inhibition of Bacterial Growth; detection method Absorption (OD600); MEDIA CAMHB; plate type 384well; NBS; CORNING #3640; time 18 hr.

Results with a measured potency or affinity are listed apart.

Regarding `CCOc1ccc(-n2ccn3c(SCC(=O)c4ccc(F)cc4)nnc3c2=O)cc1`, the Inhibition (as a rule, the drop in the measured response relative to a control, in per cent) in the experiment on Staphylococcus aureus was 21.72%; in the experiment on Escherichia coli it was 2.02%.
On the same counts, the results for `Cc1ccc(-n2ccn3c(=O)n(Cc4ccc(Cl)cc4)nc3c2=O)cc1C` are 0.27% and -1.91%.
The like results for `COc1ccc(NC(=O)CSc2nnc3c(=O)n(-c4ccccc4OC)ccn23)cc1Cl` were, in that order, 16.85% and -0.75%.
The like results for `COc1ccc(CNC(=O)Cn2nc3c(Oc4cccc(C)c4C)nccn3c2=O)cc1` were, in that order, -12.87% and 0.86%.
`CCOC(=O)c1ccc(NC(=O)CSc2nc3ccccc3n3c(C(C)C)nnc23)cc1`: the results for the Inhibition with Staphylococcus aureus and in the experiment on Escherichia coli were -3.17% and -9.79%, respectively.
On the same counts, the results for `Cc1cccc(NC(=O)Cn2nc3c(SC4CCCCC4)nccn3c2=O)c1C` are 2.67% and 2.06%.
On the same counts, the results for `COc1ccc(CNC(=O)Cn2nc3c(N4CCN(c5ccccc5C)CC4)nccn3c2=O)cc1` are 6.39% and -3.43%.
With `COc1cccc(-n2ccn3c(SCC(=O)c4cc(C)c(C)cc4C)nnc3c2=O)c1`, the values for the Inhibition with Staphylococcus aureus and in the experiment on Escherichia coli were 15.67% and -4.7%, respectively.
The like results for `CCOC(=O)c1ccccc1NC(=O)Cn1nc2ccc(Sc3ccc(C)cc3)nn2c1=O` were, in that order, 14.05% and 1.21%.
The like results for `Cc1nnc2ccc(S(=O)(=O)N(Cc3cccc(Cl)c3)c3ccc(F)cc3)cn12` were, in that order, 3.62% and -8.44%.
For `CCc1nnc2c(S(=O)(=O)N(Cc3cccc(F)c3)c3ccc(F)cc3)cccn12`, the values for the Inhibition with Staphylococcus aureus and with Escherichia coli were -7.77% and -5%, respectively.
Take `O=c1c2sccc2n2c(=O)n(Cc3cccc(Cl)c3)nc2n1CCc1ccccc1`: the Inhibition in the experiment with Staphylococcus aureus was 10.13%; in the experiment with Escherichia coli, 1.01%.
Turning to `COc1ccc(-c2cc3c4nnc(SCC(=O)Nc5ccc(C#N)cc5)n4ccn3n2)cc1`, the Inhibition with Staphylococcus aureus was -3.8%; in the experiment with Escherichia coli, -6.47%.
On the same counts, the results for `CCOc1ccccc1CNC(=O)CCc1nnc2ccc(-c3ccc(C)cc3)nn12` are 9.96% and -0.64%.
The like results for `Cc1ccc(-c2ccc3nnc(CCC(=O)NCc4cccc(Br)c4)n3n2)cc1` were, in that order, 12.72% and -0.13%.
For the compound `Cc1ccc(Oc2nc3ccccc3n3c(=O)n(CC(=O)Nc4ccccc4C(F)(F)F)nc23)cc1`, the Inhibition in the experiment on Staphylococcus aureus amounted to 11.78%; with Escherichia coli, 1.07%.
On the same counts, the results for `O=S(=O)(c1ccc2nncn2c1)N(Cc1cc(F)cc(F)c1)c1ccc(F)c(F)c1` are 8.61% and -4.86%.
With `CC(C)(C)NC(=O)Cn1nc2n(Cc3ccco3)c(=O)c3sccc3n2c1=O`, the Inhibition in the experiment with Staphylococcus aureus is given as -2.47%; with Escherichia coli, -8.7%.
The like results for `CCOC(=O)c1ccc(NC(=O)Cn2nc3ccc(S(=O)(=O)C(C)(C)C)nn3c2=O)cc1` were, in that order, 5.05% and -4.95%.
The like results for `CCCn1c(=O)c2sccc2n2c(=O)n(CC(=O)c3ccccc3)nc12` were, in that order, 3.8% and 2.71%.
On the same counts, the results for `Cc1ccc(NC(=O)Cn2nc3c(SC4CCCCC4)nccn3c2=O)c(Br)c1` are 0.51% and -5.93%.
On to `COc1ccc(NC(=O)CSc2nnc3c(=O)n(-c4cccc(OC)c4)ccn23)cc1`, for which the Inhibition with Staphylococcus aureus was 14.04%; in the experiment with Escherichia coli it was -12.03%.
The like results for `Cc1ccc(-c2cc3c4nn(CC(=O)NCc5ccccc5Cl)c(=O)n4ccn3n2)cc1C` were, in that order, 0.72% and 0.46%.
The like results for `CCc1nnc2c(=O)n(CC(=O)Nc3ccc(C(C)C)cc3)c3ccccc3n12` were, in that order, 12.36% and 0.11%.
On the same counts, the results for `C=Cc1ccc(CN(c2ccc(F)c(F)c2)S(=O)(=O)c2cccn3cnnc23)cc1` are -2.72% and -13.7%.
With `COc1cccc(Oc2nccn3c(=O)n(CC(=O)NCc4ccccc4Cl)nc23)c1`, the Inhibition is given as 11.84% with Staphylococcus aureus and 2.87% in the experiment with Escherichia coli.
The like results for `Cc1cccc(CSc2nnc3c(=O)n(-c4ccc(Br)cc4)ccn23)c1` were, in that order, 20.89% and 1.19%.
The like results for `CCOC(=O)c1ccccc1NC(=O)Cn1nc2c(Oc3cccc(OC)c3)nccn2c1=O` were, in that order, -10.31% and 1.57%.
The like results for `Cc1cc2nn(CC(=O)NCc3ccc4c(c3)OCO4)c(=O)n2c(Nc2ccccc2C)n1` were, in that order, 0.76% and -4.19%.
In the case of `CCCn1c(=O)c2sccc2n2c(CCC(=O)NCCC34CC5CC(CC(C5)C3)C4)nnc12`, the Inhibition in the experiment with Staphylococcus aureus is reported as 0.48%; in the experiment on Escherichia coli, -2.55%.
For the compound `COc1ccc(N2CCN(C(=O)Cn3nc4ccc(S(=O)(=O)C(C)(C)C)nn4c3=O)CC2)cc1`, the results for the Inhibition with Staphylococcus aureus and in the experiment with Escherichia coli were 12.76% and 0.99%, respectively.
The like results for `O=C(Cn1nc2c(SC3CCCCC3)nccn2c1=O)Nc1ccc(F)cc1` were, in that order, 2.79% and -5.61%.
On the same counts, the results for `CCC(C)NC(=O)c1ccc2c(=O)n(C3CC3)c3nn(CC(=O)NC(C)C)c(=O)n3c2c1` (stereo not given) are 10.01% and -2.07%.
The like results for `O=C(Cn1nc2c(SC3CCCCC3)nccn2c1=O)Nc1ccc(F)c(Cl)c1` were, in that order, -11.33% and -12.19%.
As to `CCOC(=O)c1ccccc1NC(=O)Cn1nc2c(Oc3cccc(C)c3C)nccn2c1=O`, the Inhibition in the experiment on Staphylococcus aureus is 5.11%; in the experiment with Escherichia coli, -6.35%.

Source of the values: ChEMBL document CHEMBL4513146, “CO-ADD screening of Karazin Kharkiv National University (Ukraine) compounds”.
